# Source: ChEMBL document CHEMBL4513216, “Probing the Open Global Health Chemical Diversity Library for Multistage-Active Starting Points for Next-Generation Antimalarials” (ACS Infect Dis, 2020)
# About 8,600 (12%) of roughly 69,000 compounds showed an effect of 50% or more. Many of the other results were omitted from the sample, so strong results are more common in it than they were.
# System: Plasmodium berghei
# Assay: Screen against P. berghei liver stage (PbLuc), transformed with Luciferase, at 10uM
# Assay type: functional, HepG2
# Conditions: tested at 10 uM
row,SMILES,INHIBITION [%]
1,CC(C)N1CCC2(CCCN(C(=O)c3cncn3C)C2)CC1,23.1
2,Cc1cc(C(=O)N2CCCC(n3cncn3)C2)no1 (configuration not stated),11.235
3,COc1ccc2cc(C(=O)N3CC[C@H](CO)[C@H](O)C3)n(C)c2c1,27.6
4,CCN(Cc1ccncc1)Cc1c[nH]nc1-c1ccc(F)cc1,14.8
5,CC(C)c1cc(NCC2(N(C)C)CCCC2)ncn1,49.9
6,CN(Cc1noc(C2CC2)n1)C1CCN(CCc2cnn(C)c2)C1 (configuration not stated),11.2
7,Cc1cc(C(=O)N2CCN[C@H](C)C2)c2ccc(F)cc2n1,12.2
8,O=C(c1ccc(F)cc1)N1CCN2C[C@H](OCc3cccnc3)C[C@H]2C1,82.3
9,CCC1CN(C)c2ccccc2CN1C(=O)Nc1ccccc1OC (configuration not stated),63.5
10,COC(=O)c1cccn1C1CCN(Cc2cnc3ccccn23)CC1,66.8
11,Cc1ccc(C(=O)N2CCC3(CCN(c4ccsc4)C3=O)C2)cn1 (configuration not stated),-14.3
12,Cc1ccc(F)c(N2CCCC(Nc3nccn4cnnc34)C2=O)c1 (configuration not stated),52.7
13,COc1ccccc1CNC(Cc1cccs1)c1nc(C)cs1 (configuration not stated),47.2
14,COc1ccc(N(c2ccccc2)c2ccc(C(=O)O)s2)cc1,66.4
15,CC(C)CNC(=O)c1c(-n2cnnn2)sc2c1CCC2,14.2
16,c1ccc2nc(N3CCCC(Cn4cncn4)C3)cnc2c1 (configuration not stated),-2.55
17,COc1ccc(CN2CCN(c3ncc(Cl)cn3)CC2)cc1,11.8
18,O=C1CC(c2ccsc2)c2cnn(C3CCCC3)c2N1 (configuration not stated),6.09
19,CN(C)[C@@H]1CN(C(=O)c2ccc3ccccc3n2)C[C@H]1O,14.7
20,COc1ccccc1CN1CC[C@]2(C[C@H](OC)CO2)C1,-29.2
21,CCc1c(C)nc2ccccc2c1N1CCC(C(=O)NC)CC1,52.2
22,CCOC(=O)[C@]12CCCN(Cc3nccs3)C[C@H]1CN(CCOC)C2,-14.4
23,CN(Cc1ccno1)C(=O)c1cccc(CC2CCNCC2)c1,70.4

row,SMILES,INHIBITION [%]
1,COc1cccc(CC2CN(C3CCCCC3)CCO2)c1 (configuration not stated),36.2
2,COC[C@@]12CC[C@@H](N3CCOCC3)C[C@H]1CCN(c1cnccn1)C2,-15.1
3,CC(C)N(C)C(=O)C1CCN(Cc2cnc3ccccn23)CC1,63.3
4,CCC(C(=O)NC1(COC)CCCC1)n1cccn1 (configuration not stated),8.08
5,O=C(NC[C@]12COC[C@H]1CN(Cc1nccs1)C2)c1ccsc1,7.31
6,O=C1NCC[C@]12CN(Cc1ccncc1)C[C@H]2c1ccccc1,51.3
7,Cc1nc(CN2CCCC(NCCCOc3ccc(F)cc3)C2)no1 (configuration not stated),19.4
8,O=C(CC1CC1)N1CCCC2(CCC(=O)N2CC2CC2)CC1 (configuration not stated),6.27
9,CCOCC1CCCN(C(=O)NCc2cn3c(C)cccc3n2)C1 (configuration not stated),21.6
10,CNc1cc(N2CCCC2CNCc2ccc(Cl)o2)ncn1 (configuration not stated),56.9
11,CCN(C)S(=O)(=O)c1ccc(Cl)cc1C#N,33.2
12,CN(CCc1ccccn1)C(=O)C(O)c1cc(Cl)cc(Cl)c1 (configuration not stated),10.1
13,CCn1ccnc1CN1CCN(Cc2cccnc2)CC1C (configuration not stated),33.5
14,Cc1cc2nc(-c3ccccc3)cc(NCC3CCS(=O)(=O)C3)n2n1 (configuration not stated),-24.6
15,CCc1nnc2n1CCN(Cc1ccc3c(c1)OCCO3)C2,18.9
16,COc1cc2c(cc1CNC(=O)C(C)n1ccnc1C(C)C)CCC2 (configuration not stated),26.5
17,CC(C)c1cc(C(F)(F)F)n2nc(C3CCN(S(C)(=O)=O)C3)cc2n1 (configuration not stated),43.05
18,COC(=O)COc1ccc(-c2noc(C3CCCO3)n2)cc1 (configuration not stated),8.59
19,Cc1cnn(CC2CN(CCS(C)(=O)=O)CCO2)c1 (configuration not stated),-31.4
20,Cc1nc(-c2nnc[nH]2)sc1C(=O)N1CCCC(C(F)(F)F)C1 (configuration not stated),7.25
21,Cc1cnn(CC(C)NCc2ccc(OCc3nccn3C)cc2)c1 (configuration not stated),-34
22,Cc1cc(N2CCC(NC(C)Cc3ccsc3)CC2)nc(N)n1 (configuration not stated),64.9
23,Cc1nc(O)ccc1C(=O)NCc1ncoc1C,-17.3

row,SMILES,INHIBITION [%]
1,COc1cc(CNCc2c(C)nn(C)c2N(C)C)ccn1,42.6
2,CCc1ccsc1C(=O)N1CCCN(Cc2cscn2)CC1,-16
3,N#Cc1cccc(C(=O)N2CCc3c(COCC4CC4)cncc3C2)c1,18.7
4,CCCc1nnc(N[C@H](C)c2ccc(OC)cc2)o1,52.8
5,c1cnn(CC2CN(c3ncnc4c3CCC4)CCO2)c1 (configuration not stated),-7.17
6,O=C(NCCCO)c1nc(-c2ccc3cc[nH]c3c2)no1,-108
7,CC(C)N1CCO[C@H]2CN(Cc3cc[nH]n3)C[C@H]21,29.4
8,Cc1cc(NC(=O)N2CCN(C)CC2C)n(Cc2ccccc2)n1 (configuration not stated),43.4
9,O=C(c1ccc2c(c1)[nH]c(=O)n2C1CCC(O)CC1)N1CCOCC1 (configuration not stated),48
10,O=C(c1ccn(-c2ccc(F)cc2)n1)N1CCCC(n2ccnc2)C1 (configuration not stated),-17
11,Cc1ccc(F)cc1C(=O)N1CCN(S(C)(=O)=O)[C@@H](C)C1,-2.23
12,c1cncc(OCc2nnn3c2CN(Cc2ccsc2)CCC3)c1,16.6
13,CCc1nnc(CN2CCCCC2Cn2nc(C)nc2C)o1 (configuration not stated),22.3
14,Cc1nn(C)c(Cl)c1C1CCCN1Cc1nnc(C2CC2)n1C (configuration not stated),7.93
15,CC(C)c1nc(C2CCCN2CC(=O)Nc2cccnc2)no1 (configuration not stated),-17.6
16,CCO[C@H]1CN(C(=O)c2ccc3c(c2)OCO3)[C@@H]2COC[C@H]12,57.9
17,c1cnn(C2CN(c3ncnc4[nH]ccc34)C2)c1,-4.73
18,COCCN1CCC(NC(=O)Nc2cccc(F)c2)C1 (configuration not stated),28.9
19,CC(Nc1ncnc2c1NC(=O)CN2)c1ccc2c(c1)OCO2 (configuration not stated),48.2
20,O=C(NCCNC(=O)c1scnc1Cl)c1ccoc1,-23.8
21,CCOC(=O)c1cnn(-c2cc(Oc3cccc(C)c3)ncn2)c1N,51.6
22,Cc1ccccc1CN(Cc1ccc(S(C)(=O)=O)cc1)CC(C)C,78.9
23,c1cnc(N2CCC3(CCN(CC4CCOC4)C3)CC2)nc1 (configuration not stated),34.7

row,SMILES,INHIBITION [%]
1,COc1ncccc1CNC(=O)NC1CCCOc2ccccc21 (configuration not stated),10
2,COc1cc(F)ccc1-c1cc(CO)ccn1,37.7
3,c1cncc(N2CCOCC3(CCCN(c4nncs4)C3)C2)c1 (configuration not stated),43.2
4,COC(=O)c1ccc(N2CCN(C(=O)c3ccc(=O)n(C)c3)CC2)cc1,36.9
5,c1ccc(O[C@H]2COCCN(Cc3c[nH]c4ccccc34)C2)cc1,-41.9
6,Cc1ccc(C(=O)NCc2cccnc2-n2cncn2)cc1S(C)(=O)=O,17.2
7,COCC(=O)N1CCCn2c(CN3CCOCC3)nnc2C1,-2.46
8,Cc1ccc2c(c1)SCC(=O)N2CC(=O)N1CCC[C@H]1c1nc(C)no1,74
9,Cc1cc(C(=O)N2CCCC(n3ccnc3)C2)c(C)n1C1CC1 (configuration not stated),27.4
10,CN(Cc1ccno1)c1nc(C2CCCC2)nc2c1cnn2C,20
11,CCOCC(O)CN1CCN(C(=O)Cc2ccc3c(c2)CCC3)CC1 (configuration not stated),51.5
12,COc1c(C2CCCN2C(=O)c2sc(C)nc2C)c(C)nn1C (configuration not stated),8.64
13,CC(C)(C)c1ncc(C(=O)NC(C(N)=O)c2ccccc2)s1 (configuration not stated),3.15
14,Cc1ncc(-c2ccncc2)c(C2CCCN(C(=O)c3ccno3)C2)n1 (configuration not stated),18.505
15,CC(C)CN(C)Cc1nc2c(cnn2C)c(=O)[nH]1,-14.935
16,COc1nc2ccccc2cc1CN1CCC(CNS(C)(=O)=O)C1 (configuration not stated),7.15
17,Cc1nc(C2CCCN(C(=O)CCCn3cccn3)C2)no1 (configuration not stated),53.5
18,O=C(NCC1CCOC1)Nc1ccc(OCC(F)(F)F)nc1 (configuration not stated),23.2
19,O=C(c1cscn1)N1C[C@H](OCc2cccnc2)[C@H]2COC[C@H]21,3.58
20,CC(C)n1ccnc1CN1CCCN(C(=O)c2ncccc2O)CC1,32.45
21,CNC(=O)C1CCC2(CCN(c3nncs3)CC2)CO1 (configuration not stated),61.9
22,CSCCC(=O)N1CC[C@@H](N2CCN(c3ccccc3F)CC2)[C@H](O)C1,48.9
23,Cn1nc(N2CCCC(C(=O)Nc3nccs3)C2)ccc1=O (configuration not stated),21.5

row,SMILES,INHIBITION [%]
1,Cc1nnc(SCC(=O)N2C[C@@H]3CC[C@H]2CN(c2ncccn2)C3)[nH]1,19.4
2,Cc1ccoc1C(=O)N1C[C@@H]2[C@@H](C1)OCC(=O)N2Cc1cccnc1,0
3,CC(NC(=O)CCC(C)(C)C)C(=O)Nc1ccc(-n2cncn2)cc1 (configuration not stated),50
4,CCN(C(=O)CCc1ccc2c(c1)OCO2)C1CC(=O)NC1=O (configuration not stated),7.97
5,CCN1CC(O)CN(C(=O)c2cccc(C(F)(F)F)c2)CC1=O (configuration not stated),5.58
6,CN(C)C(=O)CNS(=O)(=O)c1cc(Br)ccc1F,42.4
7,O=C(NCC1CC1)[C@@H]1CCO[C@@H]2CCN(c3ncccn3)C[C@@H]21,44.2
8,O=c1oc(-c2cccs2)nn1CC(O)c1ccc(F)cc1 (configuration not stated),-23.5
9,CCc1nc(NCc2ccccn2)c2c(n1)c(C)nn2C,42.1
10,O=C1COC2(CCN(c3ncccn3)CC2)CN1,70
11,CC1c2ncc(CNC(=O)C3CC3)n2CCN1Cc1cnn(C)c1 (configuration not stated),-8.94
12,COc1ccc(Cl)cc1C(C(=O)O)N(C)Cc1ccon1 (configuration not stated),-73.6
13,COc1c(CNCc2ccnc(N3CCCCC3)c2)c(C)nn1C,87.3
14,N#Cc1ccc(C(=O)N2CC[C@H]3[C@@H]2CCC(=O)N3c2ccccc2)cc1,43.8
15,CN(CC1CCOC1)S(=O)(=O)c1cccc(C(=O)N2CCOCC2)c1 (configuration not stated),1.19
16,CCOC(C)c1noc(CN2CCN(c3nnc(C)s3)CC2)n1 (configuration not stated),65.8
17,OCC1CCCN1c1cc(NCCc2nccs2)ncn1 (configuration not stated),-0.71
18,Cc1ccc(F)cc1S(=O)(=O)NCc1cccnc1N(C)C,49.3
19,CC(=O)N1CCCC(c2nccnc2-c2ccc(CO)cc2)C1 (configuration not stated),20.2
20,CCn1cc(CN(C)S(=O)(=O)c2ccc(Cl)cc2)cn1,-64.7
